# High-throughput results from PubChem.
# Most compounds without a hit are left out; they make up all but 2.3% or so of the library.
# Bim-Mcl-1: inhibitors of Bim-Mcl-1 interaction, human. Q07820. actives 0.1% (n = 190,000). inhibition, % at 10 µM. Bead-based flow cytometry, Bim peptide-Mcl-1 binding; in the data active means inhibition above about 40%;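 further: 0% = no compound tracer wells and 100% = peptide blocker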
# Target sequence (Q07820 whole entry, looked up): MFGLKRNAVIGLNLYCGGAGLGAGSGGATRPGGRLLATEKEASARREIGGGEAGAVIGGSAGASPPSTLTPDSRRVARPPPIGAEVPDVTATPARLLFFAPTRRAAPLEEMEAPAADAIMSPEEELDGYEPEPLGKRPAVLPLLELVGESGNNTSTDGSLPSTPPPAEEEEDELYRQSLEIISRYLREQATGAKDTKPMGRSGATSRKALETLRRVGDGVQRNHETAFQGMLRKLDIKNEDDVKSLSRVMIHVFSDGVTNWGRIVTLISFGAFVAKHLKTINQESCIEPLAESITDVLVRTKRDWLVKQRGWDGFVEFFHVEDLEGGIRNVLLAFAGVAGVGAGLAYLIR
# Mcl1-Bid inh: disrupts binding of human Mcl-1 to Bid peptide; inhibition, % at 21.7 µM; AID 1021; actives 0.97% (n = 220,000); TR-FRET Mcl-1/Bid-Dy647 peptide binding, 1536-well; Q07820;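 active means compounds that cut the binding signal by more than half at the single screening dose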;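 further: His-tagged Mcl-1 with europium anti-His antibody binding Bid BH3 peptide; 0% = Mcl-1 plus peptide wells and 100% = peptide-only wells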
# GLD-1 RNA inh: GLD-1-TGE RNA interaction inhibition (C. elegans). actives 0.44% (n = 320,000). Q17339. purified GLD-1 + fluorescein TGE RNA, fluorescence polarization. AID 2280. inhibition, % at 5.96 µM;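 active means percent inhibition above a per-plate cutoff, the plate mean of test compounds plus 3 SD, cut at about 30% in these data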;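 further: 0% = DMSO wells with GLD-1 and probe and 100% = wells lacking GLD-1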
# MCL1-BIM inh: disrupts human MCL1 binding to BIM-BH3 peptide | Q07820 | GST-MCL1 / FITC-Bim-BH3 fluorescence polarization | inhibition, % at 10.9 µM | actives 0.68% (n = 320,000) | AID 2057;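 active means inhibition above the mean inhibition of all tested compounds plus 3 SD, set per campaign, cut at about 40% in these data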;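 further: 0% = DMSO wells and 100% = unlabeled Bim-BH3 peptide control; higher means more loss of mP so more displacement of Bim peptide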
# Mcl1 Noxa PPI: Mcl-1/Noxa interaction inhibition | AID 1022 | inhibition, % at 21.7 µM | TR-FRET Mcl-1/Noxa peptide binding, 2 h | actives 1.5% (n = 220,000);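 active means compounds that cut the protein-peptide binding signal by more than 50% relative to plate controls in a single-dose test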;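 further: His-tagged Mcl-1 with rhodamine Noxa BH3 peptide and terbium anti-His antibody; 0% = Mcl-1 plus Noxa peptide wells and 100% = peptide-only wells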
# Bcl-xL primary: Bcl-xL (human) inhibition | AID 2129 | GST-Bcl-xL / FITC-Bim BH3 peptide fluorescence polarization | inhibition, % at 10.9 µM | actives 0.7% (n = 320,000) | Q07817;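 active means inhibition above the mean of all tested compounds plus 3 SD, cutoff set per campaign, cut at about 30% in these data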;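 further: 0% = DMSO wells and 100% = unlabeled Bim-BH3 peptide competitor; inhibitors lower millipolarization by displacing the labeled peptide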
# Target sequence (Q07817 whole entry, looked up): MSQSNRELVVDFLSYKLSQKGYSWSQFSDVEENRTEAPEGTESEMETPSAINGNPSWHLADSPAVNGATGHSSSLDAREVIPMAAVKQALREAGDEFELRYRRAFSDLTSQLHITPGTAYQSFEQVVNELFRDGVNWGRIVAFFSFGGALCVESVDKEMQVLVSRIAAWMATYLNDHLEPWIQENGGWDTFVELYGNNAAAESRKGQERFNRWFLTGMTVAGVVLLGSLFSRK
# * hit, by the source's call; · = not tested or not shown.
SMILES,Bim-Mcl-1,Mcl1-Bid inh,GLD-1 RNA inh,MCL1-BIM inh,Mcl1 Noxa PPI,Bcl-xL primary
CCOc1ccc(S(=O)(=O)N2CCOCC2)cc1NC(=O)CSCc1ccc(C)cc1,·,·,3,1,·,-1
Cc1csc(SCC(=O)Nc2ccc(C)c(F)c2)n1,·,·,8,10,·,3
Cc1ccc(SCCC(=O)N(C)CC(=O)Nc2c(C)cccc2C)cc1,·,·,-1,1,·,3
CN(C)c1ccc(C(CNC(=O)c2ccc(C#N)cc2)c2c[nH]c3ccccc23)cc1 (stereo unspecified),-1,-6,3,-3,79*,1
CC(C)(C)c1nc2ccccc2c2nnc(SCC(=O)Nc3nc4ccccc4s3)n12,2,71*,8,-3,26,-1
CCc1cc2cc(C)cc(C)c2[nH]c1=S,0,26,-1,2,60*,4
c1ccc(CN=C2NN=C(c3cc4ccccc4o3)CS2)cc1,0,-34,-3,1,93*,7
COC(=O)C(Cc1ccccc1)NC(=O)c1ccc(C)cc1 (stereo unspecified),-3,-29,-4,14,19,5
O=C(NCc1cccnc1)c1cc2nc(-c3ccc4c(c3)OCO4)cc(C(F)(F)F)n2n1,3,83*,1,3,47,5
O=S(=O)(NCCCNS(=O)(=O)c1c(F)cccc1F)c1ccc2c(c1)OCCO2,·,·,-3,6,·,1
COc1cccc(C(=O)NCC(=O)N/N=C/c2ccc3c(c2)OCO3)c1,·,·,-2,3,·,6
N#Cc1nc(Cc2cccc3ccccc23)oc1N1CCC(C(N)=O)CC1,-3,-19,0,5,9,33*
CC1=C/C(=C(/c2ccc(O)c(C)c2)c2ccccc2S(=O)(=O)O)C=CC1=O,·,·,6,6,·,12
CCc1nc2ccc(C(=O)NCCCN3CCN(c4ccccc4F)CC3)cc2nc1CC,·,·,1,2,·,-2
COc1cccc(N2CCN(CC(=O)NC(=O)NCc3ccco3)CC2)c1,1,-50,2,30,62*,6
Cc1cc2ccccc2n2c(SCC(=O)NCc3cccs3)nnc12,5,7,4,8,67*,7
COc1cc2[nH]c(=S)nc(NCCc3ccc(S(N)(=O)=O)cc3)c2cc1OC,38,-55,4,11,59*,17
COc1cc(/C=N/Nc2ccc(S(N)(=O)=O)cc2[N+](=O)[O-])cc(OC)c1O,·,3,4,22,48,20
COc1ccc(CN2CCC(C(=O)Nc3ccc(Oc4ccccc4)nc3)CC2)cc1F,·,·,6,-2,·,4
COC(=O)[C@@]12CCCN1[C@H](c1ccc(-c3ccccc3)cc1)[C@@H]1C(=O)N(C)C(=O)[C@@H]12,·,·,-3,-2,·,6
CCCSc1cc(NCCOC(C)=O)c([N+](=O)[O-])c2nonc12,-3,-12,0,5,-1,1
CCOC(=O)CC(=O)Nc1ccn[nH]1,·,-1,3,-7,55*,0
COc1ccc(-c2ccc(/C=C3/C(=N)N4C(C)=CSC4=NC3=O)o2)c([N+](=O)[O-])c1,-1,17,2,8,59*,13
CS(=O)(=O)N1CCN(Cc2ccccc2C(F)(F)F)CC1,-2,-5,-3,8,0,-2
COc1ccc(C)cc1Nc1n[n+](C)c(-c2c3ccccc3cc3ccccc23)s1,·,·,13,28,·,32*
SMILES,Bim-Mcl-1,Mcl1-Bid inh,GLD-1 RNA inh,MCL1-BIM inh,Mcl1 Noxa PPI,Bcl-xL primary
CC(C)(C)C(=O)NC1CCN(S(C)(=O)=O)CC1,-2,58*,-1,-3,40,0
CN1CCc2c(sc(NC(=O)C3CCCN3S(=O)(=O)c3ccc(Cl)s3)c2C(N)=O)C1 (stereo unspecified),·,·,7,0,·,8
Cc1ccc2c(c1)-n1c(nc3ccccc3c1=O)C(CC(C)C)NC2=O (stereo unspecified),·,·,1,·,·,·
COc1ccc(CNCC(=O)Nc2sccc2C#N)cc1,-4,28,-2,-1,53*,-2
COc1ccc(CCNC(=O)Cc2ccc(OC)c(OC)c2)cc1OC,3,23,4,1,-18,3
Cc1cc(C)cc(N=Cc2[nH]c3ccc(Br)c(Cl)c3c2O)c1,-5,-15,-58,-111,52*,-64
Cc1cccc(NC(=O)CN2C(=O)N/C(=C/c3cc(C)n(-c4ccncc4)c3C)C2=O)c1,-3,81*,0,3,37,0
CC1OC(OC2C(Oc3c(-c4ccc(O)cc4)oc4cc(O)cc(O)c4c3=O)OC(COC3O[C@@H](C)[C@H](O)[C@@H](O)C3O)C(O)C2O)C(O)C(O)C1O (stereo partly specified),·,·,0,1,·,3
COc1cc(/C=C2\S/C(=N/S(=O)(=O)c3ccccc3)NC2=O)c([N+](=O)[O-])cc1OC,·,14,17,38,57*,37*
CSc1ccc(CN2CCC(C(=O)NCc3ccc(C)cc3)CC2)cc1,0,50*,2,-7,29,3
CCN(CC)CCNC(=O)c1ccc(NC(=O)c2ccc3c(c2)CCC3)cc1,·,·,14,22,·,48*
COc1ccc(C2(NC(C)=O)CCN(C(=O)c3ccco3)CC2)cc1,40*,-8,6,6,2,7
COc1ccc(N(CC(=O)Nc2ccccc2F)S(=O)(=O)c2ccc(OC)c(OC)c2)cc1,·,·,1,1,·,1
Cc1ccc2c(c1)sc1nc(=O)ccn12,·,·,7,-3,·,0
CCOC(=O)C1=C(C)N(C)C(=O)NC1c1cc2c(cc1[N+](=O)[O-])OCO2 (stereo unspecified),1,8,-1,18,51*,23
O=C(O)c1ccccc1C(=O)c1ccc(Br)s1,1,-20,-7,-1,54*,-1
CC(C(=O)Nc1ccc2[nH]c(=O)[nH]c2c1)N1CCN(Cc2ccc3c(c2)OCO3)CC1 (stereo unspecified),·,·,-2,4,·,4
c1coc(C2=Nc3cccc4cccc(c34)N2)c1,8,-58,9,24,33,14
O=C(CSc1nnc(-c2ccco2)o1)c1ccc[nH]1,-23,-25,8,8,56*,5
O=C(COC(=O)CCS(=O)(=O)c1ccc(Cl)cc1)Nc1ncc(Cl)cc1Cl,1,93*,-8,-3,12,4
CCC1(c2ccccc2)NC(=O)N(CC(=O)NCc2ccccc2OC)C1=O (stereo unspecified),·,·,7,-6,·,-2
COc1ccc(Nc2nc3[nH]c(=O)cc(O)c3s2)cc1,0,-67,-9,1,36,-3
CC1CCCC(C)N1CCNC(=O)C1CCN(S(=O)(=O)N2CCCCC2)CC1 (stereo unspecified),-2,102*,8,4,10,9
CCOC(=O)c1c(-c2ccccc2)csc1NC(=S)NC,-11,-58,5,2,55*,3
Cc1ccccc1C(=O)Nc1ccc2c(C#N)c3nc4ccccc4nc3n2c1,4,84*,13,37,70*,42*
CC(C)NC(=S)N/N=C/c1sc(N2CCCCC2)nc1-c1cccs1,-3,-32,-2,-16,-43,-5
